Consider 37 compounds from PubChem BioAssay (NCATS).

Records with an inconclusive call do not appear. Where a call stands in place of a potency, no number is given. Values without a mark were called inactive. Calls of active or inactive are those of the source. Calls come from the whole dose curve; as a rule, active = well fitted cell-killing curve with a large enough effect; inconclusive = small, poorly fitted or top-dose-only effect, or effect the other way; inactive = flat fitted curve, though single readings scatter.
Potency is the fitted concentration of half-maximal effect.

One assay relates to Hek293T. Nature of the assay: Primary qHTS to identify gynecologic anti-cancer compounds using libraries of approved drugs and bioactive compounds (AID 1345084). Note: nearly all actives have a fitted effect of over 55% in size. To be noted: Gynecologic cancer cell panel viability, ATPlite luminescence, 48 h, control line for the selectivity index; series mostly up to 57.5 µM. In short, it runs like this:
(§1)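 Measured: luminescence after ATPlite addition (15 min, RT). Exposure: 48 h, 37 C, 5% CO2.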
`C[C@H](NC(c1cccc(C[P+](=O)O)c1)[C@H](C)O)c1ccc(Cl)c(Cl)c1` (stereo partly specified): the Potency result was “inactive”.

As for `O=C(N/N=C/c1ccc(O)c(O)c1)c1cc2ccccc2cc1O`, the Potency entry is “inactive”. On the same count and under the same terms, the value for `CO[C@H]1C[C@@H]2CC[C@@H](C)[C@@](O)(O2)C(=O)C(=O)N2CCCC[C@H]2C(=O)O[C@H]([C@H](C)C[C@H]2CC[C@@H](OP(C)(C)=O)[C@H](OC)C2)CC(=O)[C@H](C)/C=C(\C)[C@@H](O)[C@@H](OC)C(=O)[C@H](C)C[C@H](C)/C=C/C=C/C=C/1C` was “inactive”. Consider `CC(C)=CCC/C(C)=C/CO[C@@H]1O[C@H](CO)[C@@H](O)[C@H](O)[C@H]1O`, for which the Potency result is “inactive”. The same measure, in the same setting: the value for `O=C(O)CCCCCC[C@H]1C(=O)NC(=O)N1CC[C@@H](O)C1CCCCC1` was “inactive”; that for `CCC(O)(C(=O)OCc1ccccc1NC(=O)CCC(=O)O)C(C)O` (stereo unspecified) was “inactive”; that for `COC(=O)C[C@H]1[C@]2(C)C3=C(C)[C@H](c4ccoc4)C[C@H]3O[C@@H]2[C@H](OC(C)=O)C2[C@](C)(C(=O)OC)C=CC(=O)[C@@]21C` (stereo partly specified) was “inactive”. The same measure, in the same setting: the value for `C=C(C(=O)O)[C@H]1C[C@]2(C)[C@@H](O)CC[C@]23O[C@H]1C[C@@H]3C` was “inactive”; that for `Cc1cc(C)c(CNC(=O)c2cc(-c3ccc(CN4CCOCC4)cc3)cc3c2cnn3C2CCCC2)c(=O)[nH]1` was “inactive”; that for `O=C(O)c1ccc(CN2CCC(CN[C@@H]3C[C@H]3c3ccccc3)CC2)cc1` was “inactive”. For `COc1ccc(N2CCOCC2)c2sc(NC(=O)N3CCC(C)(O)CC3)nc12`, the Potency entry was “inactive”. In the case of `CCC(COC)n1nnc2c(Nc3ccc(OC)cc3C)nc(C)cc21` (stereo unspecified), the Potency entry is “inactive”. The same measure, in the same setting: the value for `CC(=O)OC1C[C@@]2(C)[C@@H](CC[C@@H](C)[C@]23Cc2c(O)cc4c(c2O3)CNC4=O)C(C)(C)[C@@H]1O` (stereo partly specified) was “inactive”; that for `OC/C=C/C=C/[C@H]1Cc2cc(O)cc(O)c2O1` was “inactive”; that for `C/C=C/C1=CC2=C(CO1)C(=O)C(C)(O)C(OC(=O)c1c(C)cc(OC)cc1O)C2` (stereo unspecified) was “inactive”.

A further assay has as its system JEG-3. Described as above. To be noted: Gynecologic cancer cell panel viability, ATPlite luminescence, 48 h; series mostly up to 57.5 µM. The gist of the method:
as §1
As for `C=C1[C@@H]2CC[C@@H]3[C@@](CCC4C(C(=O)O)(C(=O)O)C[C@@H](O[C@@H]5O[C@H](CO)[C@@H](O)[C@H](O)[C@H]5OC(=O)CC(C)C)C[C@]43C)(C2)[C@H]1O` (stereo partly specified), the Potency result was “inactive”. On the same count and under the same terms, the value for `N[C@@]1(C(=O)O)CC[C@H]2[C@H](C(=O)O)[C@H]21` was “inactive”. For `C[C@@H]1O[C@@H](O[C@H]2[C@@H]3C=CO[C@@H](O[C@@H]4O[C@H](CO)[C@@H](O)[C@H](O)[C@H]4O)[C@@H]3[C@@]3(CO)O[C@@H]23)[C@H](OC(=O)/C=C/c2ccccc2)[C@H](O)[C@H]1O`, the Potency entry is “inactive”. For the compound `C[C@@H]1CC[C@]2(C(=O)O[C@@H]3O[C@H](CO)[C@@H](O)[C@H](O)[C@H]3O)CC[C@]3(C)C(=CCC4[C@@]5(C)C[C@@H](O)[C@H](O)[C@](C)(C(=O)O)C5CC[C@]43C)[C@@H]2[C@]1(C)O` (stereo partly specified), the Potency entry was “inactive”.

Consider `C=C1CN(Cc2ccc(C(=O)Nc3ccccc3N)cc2)C(=O)c2ccccc21`, for which the Potency was 5.62 µM (active). Same read-out and setting: then `COc1ccc(C(=O)n2c(C)c(Cc3cccc(O[C@@H](C)C(=O)O)c3)c3cc(OC(F)(F)F)ccc32)cc1`, with “inactive”. As to `C[C@@H]1O[C@@H](O[C@@H]2[C@@H](O)[C@H](O[C@H]3CC[C@@]4(C)C(CC[C@]5(C)C4CC=C4[C@@H]6CC(C)(C)CC[C@]6(C(=O)O[C@@H]6O[C@H](CO)[C@@H](O)[C@H](O)[C@H]6O)CC[C@]45C)C3(C)C)O[C@H](C(=O)O)[C@H]2O)[C@H](O)[C@H](O)[C@H]1O` (stereo partly specified), the activity change, negative = cytotoxicity was 4.87% [at 11.6 µM]. For `CCOC(=O)C(CCc1ccccc1)NC(C)C(=O)N1C(=O)N(C)CC1C(=O)O` (stereo unspecified), the Potency result was “inactive”. Same read-out and setting: the value for `CC1=CCC2C(C)(C)CCC[C@]2(C)[C@@]12CC[C@](C)(CC(=O)O)O2` (stereo partly specified) was “inactive”; that for `CC1CCC2C(C)(C)[C@@H](O)CC[C@]2(C)C12Cc1c(O)cc3c(c1O2)CN(C(CCC(=O)O)C(=O)O)C3=O` (stereo partly specified) was “inactive”; that for `Cc1cc(NC(=O)Nc2ccc(F)c(F)c2)n(-c2ccccc2)n1` was “inactive”. For `CC(/C=C/C1=CC2=CC(=O)C(C)(O)C(O)C2=CO1)=C\C(C)CCO` (stereo unspecified), the Potency entry is “inactive”. With `CO[C@H]1C[C@@H]2CC[C@@H](C)[C@@](O)(O2)C(=O)C(=O)N2CCCC[C@H]2C(=O)O[C@H]([C@H](C)C[C@@H]2CC[C@H](n3cnnn3)[C@H](OC)C2)CC(=O)[C@H](C)/C=C(\C)[C@@H](O)[C@@H](OC)C(=O)[C@H](C)C[C@H](C)/C=C/C=C/C=C/1C`, the Potency result was “inactive”. The same measure, in the same setting: the value for `Cn1c(=O)cc(N2CCCC(N)C2)n(Cc2cc(F)ccc2C#N)c1=O` (stereo unspecified) was “inactive”; that for `CCN1CCN(Cc2ccc(NC(=O)c3ccc(C)c(/C=C/c4cnc5[nH]ccc5c4OC)c3)cc2C(F)(F)F)CC1` was “inactive”. Same read-out and setting: then `COc1c(Nc2ncc(Cl)c(N[C@H]3[C@@H](C(N)=O)[C@@H]4C=C[C@H]3C4)n2)ccc2c1CC[C@@H](N1CCOCC1)CC2`, with “inactive”; and `CNC(=S)NS(=O)(=O)c1cc(CCNC(=O)c2cc(Cl)ccc2OC)ccc1OC`, with “inactive”.

Take `COc1ccc(CC2NCCc3c2[nH]c2ccc(C)cc32)cc1OC` (stereo unspecified): the Potency result was “inactive”. Still for that read-out and setting: the value for `O=C(/C=C/c1cccc(S(=O)(=O)Nc2ccccc2)c1)NO` was 4.47 µM (active). Same read-out and setting: the value for `Cc1cccc(C)c1-n1c(=O)c2cnc(Nc3ccc(N4CCN(C)CC4)cc3)nc2n2c3ccccc3nc12` was 12.6 µM (active); that for `C=C[C@]1(C)C[C@H](O)[C@@H]2[C@H](OC(=O)[C@@H]2C)C1/C(C)=C/O[C@@H]1O[C@H](CO)[C@@H](O)[C@H](O)[C@H]1O` (stereo partly specified) was “inactive”. Still for that read-out and setting: then `C[C@H](NC(c1cccc(C[P+](=O)O)c1)[C@H](C)O)c1ccc(Cl)c(Cl)c1` (stereo partly specified), with “inactive”; and `O=C(N/N=C/c1ccc(O)c(O)c1)c1cc2ccccc2cc1O`, with “inactive”; and `CO[C@H]1C[C@@H]2CC[C@@H](C)[C@@](O)(O2)C(=O)C(=O)N2CCCC[C@H]2C(=O)O[C@H]([C@H](C)C[C@H]2CC[C@@H](OP(C)(C)=O)[C@H](OC)C2)CC(=O)[C@H](C)/C=C(\C)[C@@H](O)[C@@H](OC)C(=O)[C@H](C)C[C@H](C)/C=C/C=C/C=C/1C`, with “inactive”. As to `CC(C)=CCC/C(C)=C/CO[C@@H]1O[C@H](CO)[C@@H](O)[C@H](O)[C@H]1O`, the Potency entry is “inactive”.

Consider `O=C(O)CCCCCC[C@H]1C(=O)NC(=O)N1CC[C@@H](O)C1CCCCC1`, for which the Potency result was “inactive”. The same measure, in the same setting: then `CCC(O)(C(=O)OCc1ccccc1NC(=O)CCC(=O)O)C(C)O` (stereo unspecified), with “inactive”; and `COC(=O)C[C@H]1[C@]2(C)C3=C(C)[C@H](c4ccoc4)C[C@H]3O[C@@H]2[C@H](OC(C)=O)C2[C@](C)(C(=O)OC)C=CC(=O)[C@@]21C` (stereo partly specified), with “inactive”; and `C=C(C(=O)O)[C@H]1C[C@]2(C)[C@@H](O)CC[C@]23O[C@H]1C[C@@H]3C`, with “inactive”.

As to `COc1c(/C=C/C(C)(C)O)ccc2c1C(=O)OCc1cc(C)cc(O)c1O2`, the Potency entry is “inactive”.

Take `Cc1cc(C)c(CNC(=O)c2cc(-c3ccc(CN4CCOCC4)cc3)cc3c2cnn3C2CCCC2)c(=O)[nH]1`: the Potency entry is “inactive”. Same read-out and setting: then `COc1ccc(N2CCOCC2)c2sc(NC(=O)N3CCC(C)(O)CC3)nc12`, with “inactive”; and `CCC(COC)n1nnc2c(Nc3ccc(OC)cc3C)nc(C)cc21` (stereo unspecified), with “inactive”; and `CC(=O)OC1C[C@@]2(C)[C@@H](CC[C@@H](C)[C@]23Cc2c(O)cc4c(c2O3)CNC4=O)C(C)(C)[C@@H]1O` (stereo partly specified), with “inactive”. Regarding `OC/C=C/C=C/[C@H]1Cc2cc(O)cc(O)c2O1`, the Potency result is “inactive”. For `C/C=C/C1=CC2=C(CO1)C(=O)C(C)(O)C(OC(=O)c1c(C)cc(OC)cc1O)C2` (stereo unspecified), the Potency result was “inactive”.
